The AC50 is the midpoint of the concentration-response curve, whichever way the signal moves.

Results on 12 compounds are retold here after PubChem BioAssay (EPA / NIEHS).

Structures are written as SMILES. Results filed as inconclusive are left out. Active and inactive are the calls of the source. How the source made its calls, unless noted: active means hit-call score of the fitted dose curve at least 0.9, where 1 is the maximum; inactive means score below 0.9.

The test system of one assay is IYD (gene 389434). In words: CCTE_GLTED_hIYD: CCTE's human Iodotyrosine Deiodinase (xIYD) Inhibition Assay, Great Lakes Toxicology and Ecology Division (GLTED) Lab (AID 2284317; active means hit-call score of the fitted dose curve at least 0.9, where 1 is the maximum;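 further: cell-free human IYD enzyme made in baculovirus insect cells; iodide freed from monoiodotyrosine measured by cerium arsenite color change at 420 nm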). The procedure, abridged:
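hIYD: baculovirus-expressed human IYD deiodinated monoiodotyrosine for 3 h with test chemical; free iodide was measured by Sandell-Kolthoff absorbance at 420 nm and normalized to MNT and DMSO/NaOH controls.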

Assay [1] in a line: CCTE_Deisenroth_5AR_NBTE_donor: CCTE's 5alpha-reductase NanoBRET Target Engagement Assay […], Deisenroth Lab (AID 2284319). The settings on record: actives raise or lower the signal. The procedure, abridged:
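HEK293T cells were reverse transfected with an SRD5A2-NanoLuc vector for 20 h, exposed to test chemical (8 points, 10 nM - 29.9 uM) for 3 h, then testosterone tracer for 2 h more. Donor luminescence (460 nm) was read; bidirectional fit versus DMSO.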
(In BRET a luciferase serves as donor, and the signal depends on an acceptor being close.)

Assay [2] can be described thus: CCTE_Deisenroth_5AR_NBTE_acceptor: CCTE's 5alpha-reductase NanoBRET Target Engagement Assay - Autofluorescence Screen, Deisenroth Lab (AID 2284321).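 Further: compound fluorescence in the acceptor channel under 460 nm excitation flags autofluorescence artifacts.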 The settings on record: actives raise or lower the signal. The procedure, abridged: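 Chemicals diluted to a nominal 100 uM in DMSO were scanned at 460 nm excitation. Samples were read in three independent runs (n=3). Gain or loss of acceptor signal was fitted relative to DMSO.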

Another assay relates to SRD5A2 (gene 6716). The experiment in a line: CCTE_Deisenroth_5AR_NBTE_ratio: CCTE's 5alpha-reductase NanoBRET Target Engagement Assay - Ratio, Deisenroth Lab (AID 2284322). The settings on record: actives raise or lower the signal. The procedure, abridged:
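HEK293T transiently expressing SRD5A2-NanoLuc; cells exposed to chemical (8-point, 10 nM - 29.9 uM) for 5 h total, testosterone tracer added for final 2 h. NanoBRET acceptor/donor ratio (650/460 nm), bidirectional fit vs DMSO.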

For the next assay, the system named is SERPINA7 (gene 6906). In words: CCTE_GLTED_hTBG: CCTE's human Thyroxine-binding Globulin (TBG) Inhibition Assay, Great Lakes Toxicology and Ecology Division (GLTED) Lab (AID 2284343; active means hit-call score of the fitted dose curve at least 0.9, where 1 is the maximum;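 further: active chemicals lower fluorescence versus DMSO baseline by displacing probe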). The procedure, abridged:
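Human TBG incubated 2 h with test chemical; displacement of ANSA probe read by fluorescence, 380 nm excitation/475 nm emission. Loss of signal relative to DMSO.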

A short description of assay [3]: IUF_NPC4_neurite_area_120hr: Leibniz Research Institute for Environmental Medicine (IUF) 120-hour Neuronal Morphology Assay for Neurite Area (NPC4) (AID 2284305; active means hit-call score of the fitted dose curve at least 0.9, where 1 is the maximum). The procedure, abridged: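 Neurite area is read out as the mean pixel area, excluding nuclei, of skeletonized TUBB3-positive neurons imaged after 120 h. Primary human neural progenitor spheres differentiated on poly-D-lysine/laminin with compound present from day 0. Activity was referenced to DMSO controls.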

Assay [4] can be described thus: IUF_NPC2-5_cytotoxicity_72hr: Cytotoxicity Assessment at 72 hours in the Leibniz Research Institute for Environmental Medicine (IUF) Neural Progenitor Cell Migration and Differentiation Assay for Cytotoxicity (NPC2-5) (AID 2284306; active means hit-call score of the fitted dose curve at least 0.9, where 1 is the maximum;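 further: LDH release into supernatant measured by resorufin fluorescence marking membrane damage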). The procedure, abridged: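 Membrane integrity loss was scored from fluorescence (RFU) of resorufin generated by LDH in culture supernatant, 72 h after dosing. Differentiating human progenitor spheres received seven serial compound concentrations alongside a solvent control.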

A short description of assay [5]: IUF_NPC2-5_cytotoxicity_120hr: Cytotoxicity Assessment at 120 hours in the Leibniz Research Institute for Environmental Medicine (IUF) Neural Progenitor Cell Migration and Differentiation Assay (NPC2-5) (AID 2284307; active means hit-call score of the fitted dose curve at least 0.9, where 1 is the maximum;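 further: LDH released into supernatant as membrane damage marker via resorufin fluorescence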). The procedure, abridged:
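Fluorescence (RFU) from LDH-driven resazurin reduction in medium supernatants measured loss of membrane integrity after 120 h of compound exposure of differentiating primary human neural progenitor spheres on an extracellular matrix.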

Assay [6] in a line: IUF_NPC2-5_cell_number_120hr: Cell Number Assessment at 120 hours in the Leibniz Research Institute for Environmental Medicine (IUF) Neural Progenitor Cell Migration and Differentiation Assay (NPC2-5) (AID 2284308).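 Further: count of Hoechst-stained nuclei in migration zone around plated human neural progenitor spheres.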 The procedure, abridged:
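Cell number is taken as all Hoechst-positive nuclei detected in the area into which cells migrate out of the sphere, scored at 120 h and referenced to DMSO solvent control, which was kept at no more than 0.1%.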

Assay [7] is described as follows: IUF_NPC2-5_viability_120hr: Viability Assessment at 120 hours in the Leibniz Research Institute for Environmental Medicine (IUF) Neural Progenitor Cell Migration and Differentiation Assay (NPC2-5) (AID 2284312). The procedure, abridged: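 Alamar blue resorufin fluorescence read after 5 days of differentiation, with compound present from day 0 and replenished at day 3. Primary hNPC spheres on laminin-coated plates, 37C; seven concentrations plus solvent control, fitted against DMSO.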

Assay [8] in a line: TAMU_PeakParms_SingleDonor1434_Asystole: Texas A&M University (TAMU) 1.5-hr Human Induced Pluripotent Stem Cell (iPSC)-derived Cardiomyocytes Calcium (Ca+2) Flux Assay for Cardiotoxicity: Asystole (quiescence of beating) (AID 2284328; active means hit-call score of the fitted dose curve at least 0.9, where 1 is the maximum). The procedure, abridged: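 Average Ca2+-flux peak frequency (beats/s) was recorded in single-donor iPSC-derived cardiomyocytes after 90 min exposure (0.2–100 uM final, 0.5% DMSO). Asystole POD set as EC95 against DMSO, no preprocessing.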

The nature of assay [9]: IUF_NPC1_cytotoxicity_72hr: Cytotoxicity Assessment at 72 hours in the Leibniz Research Institute for Environmental Medicine (IUF) Neural Progenitor Cell Proliferation Assay (NPC1) (AID 2284332; active means hit-call score of the fitted dose curve at least 0.9, where 1 is the maximum;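 further: rising LDH signal means more cytotoxicity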). The procedure, abridged: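 Human fetal neural progenitor spheres (0.3 mm) in EGF/FGF proliferation medium, 37C, exposed 72 h without renewal. LDH release in supernatant read by resorufin fluorescence; gain of signal scored relative to dynamic range.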

The test system of assay [10] is Brachyury (BRA) Protein Expression, Deisenroth Lab, TBXT (gene 6862). In words: CCTE_Deisenroth_DEVTOX-GLR_legacy_Bra: (Legacy) CCTE's DevTox GLR-Endo Assay Evaluation of Brachyury (BRA) Protein Expression, Deisenroth Lab (AID 2284329). The procedure, abridged:
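Human pluripotent RUES2-GLR line was exposed twice during 48 h differentiation to a 10-point series, 1 nM - 200 uM. Fraction of Bra-positive cells was scored by imaging against pluripotent baseline and fitted after 0.2% DMSO subtraction.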

The nature of assay [11]: CCTE_Deisenroth_DEVTOX-GLR_legacy_CellCount: (Legacy) Viability Assessment in CCTE's DevTox GLR-Endo Assay, Deisenroth Lab (AID 2284331). The settings on record: actives raise or lower the signal. The procedure, abridged: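 RUES2-GLR human pluripotent cells were seeded 24 h, then differentiated 48 h with two compound doses at 24 h intervals (10-point, 1 nM - 200 uM). Fixed nuclei were imaged and counted; bidirectional fitting versus 0.2% DMSO.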

In assay [12] the test system is SRY-box transcription factor 17 (SOX17) Protein Expression, Deisenroth Lab, SOX17 (gene 64321). In words: CCTE_Deisenroth_DEVTOX-GLR_legacy_Sox17: (Legacy) CCTE's DevTox GLR-Endo Assay Evaluation of SRY-box transcription factor 17 (SOX17) Protein Expression, Deisenroth Lab (AID 2284341). The settings on record: actives raise or lower the signal. The procedure, abridged:
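Percent SOX17-positive cells, scored by high-content imaging as mean intensity exceeding pluripotent-control median by 5x BMAD, divided by cell count. Human RUES2-GLR endoderm differentiation, 48 h, two exposures 24 h apart, 1 nM–200 uM; DMSO-referenced bidirectional fitting.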

Assay [13] relates to SRY-box transcription factor 2 (SOX2) Protein Expression, Deisenroth Lab, SOX2 (gene 6657). The experiment in a line: CCTE_Deisenroth_DEVTOX-GLR_legacy_Sox2: (Legacy) CCTE's DevTox GLR-Endo Assay Evaluation of SRY-box transcription factor 2 (SOX2) Protein Expression, Deisenroth Lab (AID 2284346). The procedure, abridged: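 hPSC RUES2-GLR, 384-well; 24 h seed → 48 h endoderm differentiation, 2 doses q24h, 1 nM–200 uM. Fix, nuclear dye, 5 fields/well. Sox2+ cells/cell count; cell positive if >5x BMAD over endoderm ctrl; gain direction vs DMSO.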

As for `CCCCCCCCCCCCCCN(CCO)CCO`, the AC50 is 38.6 µM (active) in the assay with IYD (gene 389434), 62.3 µM (active) in [1], 50 µM (active) in [2] and 77.7 µM (active) in the assay on SRD5A2 (gene 6716).
Turning to `O=[N+]([O-])c1ccc(O)cc1C(F)(F)F`, the result in [1] and in assay [2] was inactive. The AC50 was 50 µM (active) with SRD5A2 (gene 6716) and 28.2 µM (active) in the assay with SERPINA7 (gene 6906).
Turning to `Nc1ccccc1[N+](=O)[O-]`, the compound was classed as inactive in [1] and in [2]. Moreover, the AC50 with SRD5A2 (gene 6716) is 50 µM (active).
In the case of `Oc1c(Cl)cc(Cl)c(Cl)c1Cc1c(O)c(Cl)cc(Cl)c1Cl`, the AC50 is 0.264 µM (active) in assay [3]; 0.702 µM (active) in [4]; 0.295 µM (active) in assay [5]; 0.204 µM (active) in assay [6]; 0.147 µM (active) in assay [7]; 2.11 µM (active) in [8]. The result in assay [9] was inactive.
For the compound `CCCCC(CC)COC(=O)c1ccc(O)cc1` (stereo not drawn), the AC50 in the assay with IYD (gene 389434) was 44.3 µM (active); in the assay with SERPINA7 (gene 6906) it was 5.72 µM (active).
Take `O=C(c1ccccc1)C(O)c1ccccc1` (stereo not drawn): the half-maximal activity concentration (AC50) in the assay with SERPINA7 (gene 6906) was 15.9 µM (active).
In the case of `OCc1cccc(Oc2ccccc2)c1`, the AC50 in the assay on SERPINA7 (gene 6906) was 27.4 µM (active).
As to `Cc1ccc(S(=O)(=O)Oc2ccc(N=Nc3ccc(-c4ccc(N=Nc5c(O)ccc6cc(S(=O)(=O)O)cc(S(=O)(=O)O)c56)c(C)c4)cc3C)cc2)cc1`, the AC50 with IYD (gene 389434) was 44.4 µM (active); with SRD5A2 (gene 6716), 11.9 µM (active); with SERPINA7 (gene 6906), 3.93 µM (active). Also, the compound was classed as inactive in [1] and in [2].
For `CS(=O)(=O)OCCCCOS(C)(=O)=O`, in assay [10], the compound was called inactive. Moreover, the AC50 in [11] is 14.6 µM (active); in assay [12], 47.3 µM (active); in [13] it was 77 µM (active).
`CCCCCCCCCCCCCC(=O)OCC(O)CO` (stereo not drawn): the half-maximal activity concentration (AC50) in the assay on IYD (gene 389434) was 100 µM (active).
With `C=C[Si]1(C)O[Si](C)(C=C)O[Si](C)(C=C)O[Si](C)(C=C)O1` (stereo not drawn), the outcome in the assay with SERPINA7 (gene 6906) was inactive.
In the case of `O=C(Nc1ccc2c(O)c(N=Nc3ccc(N=Nc4ccc(S(=O)(=O)O)cc4)cc3)c(S(=O)(=O)O)cc2c1)c1ccccc1`, the AC50 in the assay with IYD (gene 389434) was 91.3 µM (active); in assay [1], 9.98 µM (active); with SRD5A2 (gene 6716), 11.6 µM (active); with SERPINA7 (gene 6906) it was 16.6 µM (active). The compound was called inactive in assay [2].
